Measurements as given in publication PMC7862700, “An all-to-all approach to the identification of sequence-specific readers for epigenetic DNA modifications on cytosine”.

Columns and labels:
Experiment in all cases: DAPPL (digital affinity profiling via proximity ligation, sequencing); 10 mM Tris-HCl pH 7.5, 50 mM NaCl, 1 mM DTT, 4% glycerol, room temperature, 30 min; GST-TFs on glutathione beads, 16-mer random dsDNA library, 0.1% formaldehyde crosslink after washing; high values mean tight binding
Conditions in all cases: protein: recombinant; tags: N-terminal GST; dsDNA, one strand shown
ELF1 = ELF1 (Homo sapiens, UniProt P32519 1-619)
Method in brief: (§1)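 A tag-only sample was pooled with DNA-barcoded human transcription factors that had been expressed in yeast as GST fusions and captured on glutathione beads. The pools were incubated for 30 min at room temperature with 200 nmole of a random double-stranded 16-mer DNA library in Tris/NaCl/DTT/glycerol buffer, then washed, crosslinked with 0.1% formaldehyde, proximity-ligated (BsaI/T4 ligase, 1 h, 37 °C), PCR-amplified and sequenced on an Illumina NextSeq500. Binding signal is each hexamer's read frequency for a factor divided by its frequency for the tag-only sample.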

ELK3 = molecular target: T1, ELK3 (Homo sapiens, UniProt P41970 1-407)
T1 sequence: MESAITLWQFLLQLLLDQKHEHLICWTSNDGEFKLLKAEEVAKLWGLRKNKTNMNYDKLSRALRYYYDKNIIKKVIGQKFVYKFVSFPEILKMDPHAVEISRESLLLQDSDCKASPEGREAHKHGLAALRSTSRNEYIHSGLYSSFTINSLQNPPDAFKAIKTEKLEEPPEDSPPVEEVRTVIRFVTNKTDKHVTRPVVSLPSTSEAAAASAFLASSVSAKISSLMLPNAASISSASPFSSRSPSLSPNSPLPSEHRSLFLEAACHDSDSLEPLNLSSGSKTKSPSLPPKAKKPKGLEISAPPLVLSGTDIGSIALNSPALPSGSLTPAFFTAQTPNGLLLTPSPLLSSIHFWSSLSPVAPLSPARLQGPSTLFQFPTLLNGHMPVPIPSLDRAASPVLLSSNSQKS
Method in brief: as §1

ELK4 = molecular target: T2, ELK4 (Homo sapiens, UniProt P28324-2 1-405)
T2 sequence: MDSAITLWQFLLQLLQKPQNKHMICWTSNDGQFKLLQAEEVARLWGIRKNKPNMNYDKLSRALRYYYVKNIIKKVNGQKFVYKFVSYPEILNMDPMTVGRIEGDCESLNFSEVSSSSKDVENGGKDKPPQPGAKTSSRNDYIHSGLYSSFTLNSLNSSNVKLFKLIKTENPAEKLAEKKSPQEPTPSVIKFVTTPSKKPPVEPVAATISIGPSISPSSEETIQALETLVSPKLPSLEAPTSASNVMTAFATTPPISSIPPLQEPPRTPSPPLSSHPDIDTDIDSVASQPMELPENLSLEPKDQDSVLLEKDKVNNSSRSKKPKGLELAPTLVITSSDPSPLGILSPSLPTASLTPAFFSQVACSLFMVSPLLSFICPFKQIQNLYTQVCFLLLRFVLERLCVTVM
Method in brief: as §1

ETV2 = molecular target: T3, ETV2 (Homo sapiens, UniProt O00321 1-342)
T3 sequence: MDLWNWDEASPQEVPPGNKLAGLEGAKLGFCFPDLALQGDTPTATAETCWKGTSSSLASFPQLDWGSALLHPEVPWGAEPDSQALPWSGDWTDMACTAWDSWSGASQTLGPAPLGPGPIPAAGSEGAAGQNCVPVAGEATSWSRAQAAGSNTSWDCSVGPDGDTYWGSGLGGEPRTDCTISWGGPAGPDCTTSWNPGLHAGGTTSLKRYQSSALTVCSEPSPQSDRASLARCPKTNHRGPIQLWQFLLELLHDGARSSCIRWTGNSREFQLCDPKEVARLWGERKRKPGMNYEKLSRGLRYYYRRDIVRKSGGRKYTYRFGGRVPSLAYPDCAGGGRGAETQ
Method in brief: as §1

ELF3 = molecular target: T4, ELF3 (Homo sapiens, UniProt P78545 1-371)
T4 sequence: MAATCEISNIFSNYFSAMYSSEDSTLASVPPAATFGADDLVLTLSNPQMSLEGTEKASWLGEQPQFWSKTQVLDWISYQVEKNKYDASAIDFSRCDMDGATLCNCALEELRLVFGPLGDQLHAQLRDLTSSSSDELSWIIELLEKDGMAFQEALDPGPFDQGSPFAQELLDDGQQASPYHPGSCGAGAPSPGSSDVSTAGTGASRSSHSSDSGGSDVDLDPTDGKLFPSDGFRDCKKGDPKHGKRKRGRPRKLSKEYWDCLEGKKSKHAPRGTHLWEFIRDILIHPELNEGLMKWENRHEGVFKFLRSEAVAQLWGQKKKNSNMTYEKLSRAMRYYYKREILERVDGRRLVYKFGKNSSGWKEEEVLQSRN
Method in brief: as §1

ETV1 = ETV1 (Homo sapiens, UniProt P50549 1-477)
Method in brief: as §1

CRX = CRX (Homo sapiens, UniProt O43186 1-299)
Method in brief: as §1

ETS2 = molecular target: T5, ETS2 (Homo sapiens, UniProt P15036 1-469)
T5 sequence: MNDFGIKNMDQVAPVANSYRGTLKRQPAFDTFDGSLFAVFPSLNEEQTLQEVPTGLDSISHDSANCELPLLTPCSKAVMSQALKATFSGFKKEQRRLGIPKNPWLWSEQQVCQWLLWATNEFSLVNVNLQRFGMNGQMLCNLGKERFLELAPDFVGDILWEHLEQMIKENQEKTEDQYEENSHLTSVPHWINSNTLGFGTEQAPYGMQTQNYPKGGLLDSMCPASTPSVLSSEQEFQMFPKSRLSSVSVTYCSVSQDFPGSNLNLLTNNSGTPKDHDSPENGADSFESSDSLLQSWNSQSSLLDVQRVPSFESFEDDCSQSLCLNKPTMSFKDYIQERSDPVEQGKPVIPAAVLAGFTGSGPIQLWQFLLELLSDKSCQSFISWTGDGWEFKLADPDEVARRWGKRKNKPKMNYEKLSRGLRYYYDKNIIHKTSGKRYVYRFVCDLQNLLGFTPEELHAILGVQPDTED
Method in brief: as §1

ETV7 = molecular target: T6, ETV7 (Homo sapiens, UniProt Q9Y603 1-341)
T6 sequence: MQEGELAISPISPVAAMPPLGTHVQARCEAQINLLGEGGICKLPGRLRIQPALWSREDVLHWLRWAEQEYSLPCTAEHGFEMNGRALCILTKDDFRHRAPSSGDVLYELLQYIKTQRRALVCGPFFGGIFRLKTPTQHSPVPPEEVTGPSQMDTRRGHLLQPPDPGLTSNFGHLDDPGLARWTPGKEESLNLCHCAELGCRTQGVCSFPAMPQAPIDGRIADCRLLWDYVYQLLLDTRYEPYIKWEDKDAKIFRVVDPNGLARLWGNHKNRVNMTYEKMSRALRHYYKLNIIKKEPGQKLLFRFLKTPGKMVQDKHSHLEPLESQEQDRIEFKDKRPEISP
Method in brief: as §1

Sequence of ELF1 (P32519 whole entry, the tested form may be a part): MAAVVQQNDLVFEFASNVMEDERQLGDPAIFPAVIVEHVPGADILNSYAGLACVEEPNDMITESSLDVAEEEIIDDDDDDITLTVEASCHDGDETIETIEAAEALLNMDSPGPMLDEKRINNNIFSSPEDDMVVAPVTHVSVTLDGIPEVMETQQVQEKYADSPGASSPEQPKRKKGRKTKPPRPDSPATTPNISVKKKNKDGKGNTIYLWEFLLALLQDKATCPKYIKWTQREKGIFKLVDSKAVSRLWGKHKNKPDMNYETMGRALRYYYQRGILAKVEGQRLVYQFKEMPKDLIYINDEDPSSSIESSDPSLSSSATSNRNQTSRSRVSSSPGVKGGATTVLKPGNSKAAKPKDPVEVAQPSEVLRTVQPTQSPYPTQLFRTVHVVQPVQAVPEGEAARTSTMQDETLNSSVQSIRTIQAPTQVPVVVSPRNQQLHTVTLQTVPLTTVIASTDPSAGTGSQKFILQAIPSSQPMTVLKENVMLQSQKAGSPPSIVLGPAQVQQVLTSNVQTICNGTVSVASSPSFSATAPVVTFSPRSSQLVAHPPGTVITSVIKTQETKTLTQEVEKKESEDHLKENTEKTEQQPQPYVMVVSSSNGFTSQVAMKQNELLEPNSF
Sequence of CRX (O43186 whole entry): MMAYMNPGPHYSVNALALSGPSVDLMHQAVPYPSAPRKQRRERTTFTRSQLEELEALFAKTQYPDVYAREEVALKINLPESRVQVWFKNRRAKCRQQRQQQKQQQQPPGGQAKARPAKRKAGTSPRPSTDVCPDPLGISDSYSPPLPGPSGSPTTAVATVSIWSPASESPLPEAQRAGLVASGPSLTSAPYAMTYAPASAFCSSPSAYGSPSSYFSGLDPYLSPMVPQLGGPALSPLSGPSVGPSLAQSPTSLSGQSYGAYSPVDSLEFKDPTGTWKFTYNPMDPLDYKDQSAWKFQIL
Sequence of ETV1 (P50549 whole entry): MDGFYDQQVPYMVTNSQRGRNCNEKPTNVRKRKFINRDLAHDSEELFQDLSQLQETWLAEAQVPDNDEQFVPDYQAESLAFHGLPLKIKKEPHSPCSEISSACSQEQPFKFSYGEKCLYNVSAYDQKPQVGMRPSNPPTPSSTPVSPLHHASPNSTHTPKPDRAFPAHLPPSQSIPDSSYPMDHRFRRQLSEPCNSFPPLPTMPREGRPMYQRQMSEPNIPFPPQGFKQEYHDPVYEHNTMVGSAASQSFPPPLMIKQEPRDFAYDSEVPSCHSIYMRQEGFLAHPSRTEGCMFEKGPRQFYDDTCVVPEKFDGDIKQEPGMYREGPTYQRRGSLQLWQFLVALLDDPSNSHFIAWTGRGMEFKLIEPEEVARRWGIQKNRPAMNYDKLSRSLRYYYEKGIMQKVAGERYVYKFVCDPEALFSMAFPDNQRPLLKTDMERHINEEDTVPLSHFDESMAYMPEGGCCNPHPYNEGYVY

Row | Sequence | binding signal (ELF1) | binding signal (ELK3) | binding signal (ELK4) | binding signal (ETV2) | binding signal (ELF3) | binding signal (ETV1) | binding signal (CRX) | binding signal (ETS2) | binding signal (ETV7)
1 | TGAACG | 1.01 fold enrichment (6-mer frequency, TF over GST control) | 1.06 fold enrichment (6-mer frequency, TF over GST control) | 1.02 fold enrichment (6-mer frequency, TF over GST control) | 1.02 fold enrichment (6-mer frequency, TF over GST control) | 1.16 fold enrichment (6-mer frequency, TF over GST control) | 1.02 fold enrichment (6-mer frequency, TF over GST control) |  |  | 
2 | AAAGTC |  | 1.08 fold enrichment (6-mer frequency, TF over GST control) | 1.08 fold enrichment (6-mer frequency, TF over GST control) |  |  |  | 1.01 fold enrichment (6-mer frequency, TF over GST control) | 1.03 fold enrichment (6-mer frequency, TF over GST control) | 1.05 fold enrichment (6-mer frequency, TF over GST control)
